Inconclusive results are not listed. Where a call stands in place of a potency, no number is given. Active and inactive are the calls of the source. The call rests on the fitted dose curve; in most records, active means well fitted inhibition curve with a large enough effect; inconclusive means small, poorly fitted or top-dose-only effect; inactive means flat fitted curve, though single readings scatter.
Potency means the concentration at half of the fitted maximal effect.

This test in a line: P-glycoprotein substrates identified in KB-8-5-11 adenocarcinoma cell line, qHTS therapeutic library screen (AID 1346987). Further: nearly all actives have a fitted effect of over 65% in size. The following applies: KB-8-5-11 (P-gp overexpressing) viability, CellTiter-Glo, 72 h; series mostly up to 44.5 µM. The gist of the method: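 Luminescence from CellTiter-Glo, read 5 min after addition, quantified survival of KB-8-5-11 (P-gp-overexpressing) cells exposed to compounds for 72 h. AC50 was derived from concentration-response curves.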
In the case of `CC1=C2C=C(CO)C(CO)CCC2(C)CCC1=O` (centres undefined), the Potency result is “inactive”.

For `CCc1nc(C(N)=O)c(Nc2ccc(N3CCC(N4CCN(C)CC4)CC3)c(OC)c2)nc1NC1CCOCC1`, the Potency is 5.7 µM (active).

For `CCCOc1ccn2c(C(C)=O)cc(-c3ccccc3S(C)(=O)=O)c2c1`, the Potency result was “inactive”.

With `O=C(O)c1cc(O)c2cccc(O)c2c1O[C@@H]1O[C@H](CO)[C@@H](O)[C@H](O)[C@H]1O`, the Potency result is “inactive”.

Turning to `CC(C)(OC1OC(CO)C(O)C(O)C1O)C1CCC(O)(CO)C2CC(O)C(C)(O)C2C1` (centres undefined), the Potency entry was “inactive”.

With `C/C=C1/[C@H](O[C@@H]2O[C@H](CO)[C@@H](O)[C@H](O)[C@H]2O)OC=C(C(=O)OC)[C@H]1CC(=O)O[C@@H]1O[C@H](CO)[C@@H](O)[C@H](O)[C@H]1O`, the Potency result is “inactive”.

With `C=CC1(C)CC2=CCC3C(C)(C(=O)O)CCCC3(C)C2CC1OC(C)=O` (centres undefined), the Potency entry is “inactive”.

Take `CC(=O)O[C@H]1[C@H](C)[C@@H](O)[C@H]2[C@@H]1C=C(C(=O)O)[C@H]1C[C@@H]3[C@H]([C@H]21)[C@H]1C(=O)O[C@@H]2CC[C@@]3(C)O[C@]1(O)[C@@H]2C`: the Potency entry was “inactive”.

With `COc1ccc(/C=C/C(=O)O[C@H]2[C@@H]3C=CO[C@@H](O[C@@H]4O[C@H](CO)[C@@H](O)[C@H](O)[C@H]4O)[C@@H]3[C@@]3(CO)O[C@@H]23)cc1O`, the Potency result is “inactive”.

Values taken from PubChem BioAssay (NCATS).
